# Only some compounds are listed: those with a hit (about 7.5% of all), similar ones and a draw of the others.
# ELG1 genotox: qHTS screen for small molecules that induce genotoxicity in human embryonic kidney (HEK293T) cells expressing luciferase-tagged ELG1. HEK293T ELG1-luciferase reporter, luminescence, 16 h. Potency, µM (top dose mostly 46 µM), without a hit: at the top dose activity change, positive = activation, hits mostly activators. 330,000 compounds, 1.3% hits. AID 504466, 2011; note: % of control where 0% means no effect; nearly all actives have a fitted effect of over 60% in size
#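 HEK293T cells expressing luciferase-tagged ELG1 were treated with compound or DMSO for 16 hr at 37°C. Luciferase activity was then read after 30 min with ONE-Glo at room temperature; rising signal flags genetic stress.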
# SMN2 splice enh: qHTS Assay for Enhancers of SMN2 Splice Variant Expression. HEK293 SMN2-luciferase splicing reporter, luminescence, 30-36 h. Potency, µM (highest dose often 46.1 µM), for the others: top-dose activity change, positive = activation, hits mostly activators. 210,000 compounds, 2.8% hits. AID 1458, 2008; note: % of control where 0% means no effect; nearly all actives have a fitted effect of over 55% in size
#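 HEK293 cells carry an SMN2 […]–luciferase reporter in which exon 7 inclusion puts luciferase in frame. Cells were plated 10-12 h before compound addition, then incubated 30-36 h at 37C. ONE-Glo luminescence was read; sodium butyrate at 4.5 mM final served as control.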
# FLuc counter: qHTS profiling assay for firefly luciferase inhibitor/activator using purifed enzyme and Km concentrations of substrates (counterscreen for miR-21 project). Luciferin 4-monooxygenase (Photinus pyralis), P08659. purified FLuc, Km substrates, luminescence inhibition. Potency, µM (doses to about 57.5 µM), for the others: top-dose activity change, negative = inhibition, hits mostly inhibitors. 360,000 compounds, 6.9% hits;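 note: plate controls were vehicle for no effect and reference inhibitor for full effect; nearly all actives have a fitted effect of over 55% in size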
# Target sequence (P08659 whole entry, looked up): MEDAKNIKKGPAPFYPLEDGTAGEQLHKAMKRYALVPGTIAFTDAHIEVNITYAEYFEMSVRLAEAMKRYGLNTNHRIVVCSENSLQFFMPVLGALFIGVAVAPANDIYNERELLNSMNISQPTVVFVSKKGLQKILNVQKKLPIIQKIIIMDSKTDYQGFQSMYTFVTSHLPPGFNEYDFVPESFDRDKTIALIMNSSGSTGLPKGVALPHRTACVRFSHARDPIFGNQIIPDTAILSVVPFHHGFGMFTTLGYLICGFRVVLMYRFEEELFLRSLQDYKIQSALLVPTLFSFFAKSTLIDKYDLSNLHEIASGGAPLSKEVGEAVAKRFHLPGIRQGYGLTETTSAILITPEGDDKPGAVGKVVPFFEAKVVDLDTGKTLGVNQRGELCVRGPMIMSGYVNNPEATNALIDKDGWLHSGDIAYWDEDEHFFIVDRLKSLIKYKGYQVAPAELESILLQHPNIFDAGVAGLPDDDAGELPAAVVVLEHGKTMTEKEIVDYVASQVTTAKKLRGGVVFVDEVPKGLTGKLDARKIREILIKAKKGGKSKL
#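 Biochemical qHTS of compounds, final roughly 60 µM downward over six points, against 10 nM purified firefly luciferase using Km concentrations of substrates (10 uM D-luciferin, 10 uM ATP) in Tris acetate pH 7.5 buffer; luminescence output.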
# NPC1 prom act: qHTS Assay for NPC1 Promoter Activators; Huh7 NPC1 promoter luciferase reporter, 24 h; Potency, µM (top dose mostly 9.22 µM), without a hit: at the highest dose activation, usual class: activators; 320,000 compounds, 2.4% hits; AID 485313, 2010; note: % of control where 0% means no effect; nearly all actives have a fitted effect of over 60% in size
#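 Huh7 cells stably carrying NPC1 promoter–luciferase, plated in Opti-MEM with 10% FBS for 2 h, were exposed to compound in DMSO for 24 h at 37 °C; luciferase reagent was added for 10 min and luminescence read.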
# Rab9 prom act: qHTS Assay for Rab9 Promoter Activators; Huh7 Rab9 promoter-luciferase reporter, luminescence, 24 h; Potency, µM (top dose mostly 9.22 µM), for inactives: at the highest dose activation, negative = inhibition, most hits filed as activators; 320,000 compounds, 2.8% hits; AID 485297, 2010; note: % of control where 0% means no effect; nearly all actives have a fitted effect of over 60% in size
#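 Quantitative HTS format; Huh7 Rab9-luciferase reporter cells (1500/well) receive compound 2 h post-plating, incubate 24 h at 37 °C, then get luciferase reagent for 10 min before luminescence reading.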
# * marks the source's active call; other numbers are inactive results; u = inconclusive; x = not tested or not shown; [ ] = another dose, or the depositor's remark. Calls come from the whole dose curve; as a rule, active = well fitted curve in the direction sought with a large enough effect; inconclusive = small, poorly fitted or top-dose-only effect, or another doubt; inactive = no such curve, though single readings can be large; an effect the other way counts as inactive or inconclusive. Potency is the fitted concentration of half-maximal effect.
SMILES,ELG1 genotox,SMN2 splice enh,FLuc counter,NPC1 prom act,Rab9 prom act
Cc1ccc(NC2Sc3ccccc3NC2=O)cc1Cl (configuration not stated),-1%,x,19µM*,0%,0%
O=C(Nc1cccnc1)c1ccc2c(c1)C(=O)N(CC1CCCO1)C2=O (configuration not stated),0%,-3%,3%,-4%,-1%
Fc1ccccc1N1CC(c2ccccc2)C(c2cccs2)=N1 (configuration not stated),2%,-5%,0%,-5%,2%
O=C(OCc1csc(-c2ccccc2)n1)c1ccccc1O,u,20%,6µM*,27%,4µM*
COc1ccccc1NC(=O)CN1CCN(c2ccccc2F)CC1,-5%,13%,1%,-6%,-2%
O=C(/C=C/c1ccc(Cl)cc1Cl)Nc1ccc(CN2CCOCC2)cc1,9%,-77%,7.6µM*,-8%,-22%
Cc1cccc(NC(=O)c2cc3ccccc3o2)c1,21µM*,13µM*,3.8µM*,1.3µM*,1.4µM*
O=C(Nc1ccc2nsnc2c1)NC1CCCCC1,u,u,6.7µM*,2.2µM*,1.4µM*
CC(C)NC(=O)c1nc2c(nnn2Cc2cccc(Cl)c2)c(=O)[nH]1,2%,x,-2%,1%,0%
COCCn1c(SCC(=O)Nc2ccc3c(c2)OCCO3)nc2c(c1=O)SC(C)C2 (configuration not stated),0%,u,-12%,0%,17%
C/C(=N\NC(=O)c1ccco1)c1cc(Cl)sc1Cl,u,x,u,4%,u
Cc1ccc(-n2ncc3c(N(CC(C)C)CC(C)C)ncnc32)c(C)c1,x,x,-10%,x,x
CCc1ccc2[nH]c(=O)c(-c3ccccc3)c(O)c2c1,3%,x,21µM*,-3%,6%
COc1ccc(/C=C/C(=O)c2c(O)cc(C)oc2=O)c(OC)c1,16µM*,-34%,1.3µM*,3.5µM*,1.8µM*
COc1ccccc1-c1nnc(NC(=O)c2ccc3c(c2)OCO3)s1,13%,u,1%,-7%,-13%
CCCCn1nnc(NC(=O)Cc2ccc(Cl)cc2)n1,2%,2%,-2%,8%,-1%
O=C(Nc1ccc(CN2CCOCC2)cc1)c1ccc(-c2cc(Cl)ccc2Cl)o1,-20%,-65%,u,-2%,-2%
Cc1ccc(-n2c(C)cc(C(=O)CN3CCCCC3)c2C)cc1,12%,-32%,u,-3%,0%
C/C(=N\NC(=O)C1COc2ccccc2O1)c1ccccn1 (configuration not stated),12µM*,-76%,-11%,-12%,-25%
Cc1ccc(NC(=O)c2cc(C)on2)cc1,u,x,6.7µM*,1.4µM*,1.4µM*
Cc1cccc(NC(=O)Nc2cccc(F)c2)n1,u,11%,13µM*,u,u
Cc1ccsc1/C=C1\CCC(C2CCCC2)C1=O (configuration not stated),u,x,2.1µM*,2.8µM*,3.5µM*
Cc1ccc2nc(Cc3ccc(N)cc3)[nH]c2c1,7%,5%,u,14%,1%
COc1ccc2oc(=O)c(C(=O)Nc3cccc(C(C)=O)c3)cc2c1,8%,x,4.8µM*,28%,u
Cc1ccc(-n2nc3c(n2)/C(=N/O)CC/C3=N\O)cc1,u,13µM*,9.5µM*,u,3.2µM*
SMILES,ELG1 genotox,SMN2 splice enh,FLuc counter,NPC1 prom act,Rab9 prom act
CN(CC(=O)Nc1ccccc1Cl)C(=O)CCSc1ccc(F)cc1,-6%,x,4%,5%,4%
O=C(c1ccc(C(F)(F)F)cc1)n1ccc(-c2cccs2)n1,0%,x,15µM*,-3%,1%
CCN1CCN(c2nc(SC)nc3sc4c(c23)CC(C)(C)OC4)CC1,-4%,-7%,0%,5%,-3%
Cc1cc(/C=C2/NC(=O)NC2=O)c(C)n1C,0%,x,-5%,0%,-3%
c1ccc(-c2ccc(-c3nc(-c4ccncc4)no3)cc2)cc1,1.6µM*,u,0.6µM*,u,0.14µM*
CC(OC(=O)C1CC(=O)N(Cc2ccccc2)C1)C(=O)Nc1ccc(F)cc1Cl (configuration not stated),1%,x,1%,1%,-5%
Cc1ccc(Cc2cn3cc(-c4ccccc4)nc3s2)cc1,x,2.8µM*,0.15µM*,x,x
CCOc1ccc(NC(=O)c2cnc(N3CCCCC3)c3ccccc23)cc1,x,x,11µM*,x,x
Cc1nn(S(=O)(=O)c2ccc(F)cc2)c(C)c1S(=O)(=O)N1CCC(C)CC1,x,x,-2%,x,x
COc1ccc(C(=O)O)cc1NC(=S)NC(=O)CSc1ccc(Cl)cc1,-2%,x,-4%,0%,0%
Cc1ccc(S(=O)(=O)c2n[nH]n3c2nc(=O)c2ccccc23)cc1,-3%,-5%,-6%,1%,0%
CCCNC(=O)C1(S(=O)(=O)c2ccccc2)CC=CC1,2%,x,-4%,-3%,-2%
COc1cc(C)c(CC/C(C)=C/C=C/C(C)=O)c(C)c1C,x,-6%,x,x,x
Clc1ccc(-n2nnc(-c3cccnc3Cl)n2)cn1,u,x,13µM*,u,u
O=c1[nH]c(N/N=C\c2ccc(F)cc2)nc2ccccc12,u,10µM*,4.8µM*,u,1.3µM*
Cc1sc(NC(=O)C2=COCCO2)nc1-c1ccc(Br)cc1,-1%,x,-17%,1%,-5%
O=C(/C=C/c1ccc(Cl)cc1Cl)Nc1cccc(S(=O)(=O)NC2=NCCC2)c1,u,5.6µM*,0.12µM*,1µM*,0.35µM*
Cc1ccc(-c2cc(C(=O)NC3=NCCS3)c3cc(Br)ccc3n2)o1,-6%,5%,6µM*,4%,10%
O=C(Nc1nc2ccccc2s1)c1ccc(N2CCCCC2)c([N+](=O)[O-])c1,-4%,5%[1.84 µM],9.5µM*,u,2µM*
O=c1[nH]c(COc2ccc(Br)cc2Cl)nc2ccccc12,7.3µM*,x,1.9µM*,3.2µM*,3.5µM*
O=C(/C=C/c1ccco1)Nc1ccc(N2CCCC2)cc1,u,16µM*,2.4µM*,3.5µM*,2.8µM*
CC(C)(C)NS(=O)(=O)c1ccc(C(=O)Nc2ccc3c(c2)OCO3)cc1,16%,x,u,7%,5%
CCCC(=O)Nc1cc(-c2nc3cccnc3s2)ccc1C,x,x,9.5µM*,x,x
CC(C)c1ccc(NC(=O)C(c2ccccc2)N2CCOCC2)cc1 (configuration not stated),2%,-7%,u,2%,15%
Cc1ccc(-c2nc3cc(N)ccc3o2)cc1Br,2.9µM*,x,1.9µM*,1.3µM*,1.8µM*

# Screening results: PubChem, National Center for Advancing Translational Sciences (NCATS)
